Results on 27 compounds are retold here after PubChem BioAssay AID504339 (National Center for Advancing Translational Sciences (NCATS), 2011).

The whole screen tested about 390,000 compounds, of which about 17,000 (4.4%) were called active. Another 8% or so got no clear call; they are omitted. The call rests on the fitted dose curve; in most records, active means well fitted inhibition curve with a large enough effect; inconclusive means small, poorly fitted or top-dose-only effect; inactive means no such curve, though single readings can be large or run the other way. The entries come from a sample that favours actives as a whole. Where a call stands in place of a potency, no number is given.
Potency means the concentration at half of the fitted maximal effect.

The test deals with Lysine-specific demethylase 4A (Homo sapiens) (UniProt O75164). As to the kind of experiment: qHTS Assay for Inhibitors of JMJD2A-Tudor Domain. Further: nearly all actives have a fitted effect of over 50% in size. The settings on record: AlphaScreen JMJD2A-Tudor / H3K4me3 peptide binding; series mostly up to 114 µM. (In general: In qHTS, concentration-response curves come from the screen itself.)
Sequence of Lysine-specific demethylase 4A (Homo sapiens) (O75164 whole entry, looked up, the tested form may be a part): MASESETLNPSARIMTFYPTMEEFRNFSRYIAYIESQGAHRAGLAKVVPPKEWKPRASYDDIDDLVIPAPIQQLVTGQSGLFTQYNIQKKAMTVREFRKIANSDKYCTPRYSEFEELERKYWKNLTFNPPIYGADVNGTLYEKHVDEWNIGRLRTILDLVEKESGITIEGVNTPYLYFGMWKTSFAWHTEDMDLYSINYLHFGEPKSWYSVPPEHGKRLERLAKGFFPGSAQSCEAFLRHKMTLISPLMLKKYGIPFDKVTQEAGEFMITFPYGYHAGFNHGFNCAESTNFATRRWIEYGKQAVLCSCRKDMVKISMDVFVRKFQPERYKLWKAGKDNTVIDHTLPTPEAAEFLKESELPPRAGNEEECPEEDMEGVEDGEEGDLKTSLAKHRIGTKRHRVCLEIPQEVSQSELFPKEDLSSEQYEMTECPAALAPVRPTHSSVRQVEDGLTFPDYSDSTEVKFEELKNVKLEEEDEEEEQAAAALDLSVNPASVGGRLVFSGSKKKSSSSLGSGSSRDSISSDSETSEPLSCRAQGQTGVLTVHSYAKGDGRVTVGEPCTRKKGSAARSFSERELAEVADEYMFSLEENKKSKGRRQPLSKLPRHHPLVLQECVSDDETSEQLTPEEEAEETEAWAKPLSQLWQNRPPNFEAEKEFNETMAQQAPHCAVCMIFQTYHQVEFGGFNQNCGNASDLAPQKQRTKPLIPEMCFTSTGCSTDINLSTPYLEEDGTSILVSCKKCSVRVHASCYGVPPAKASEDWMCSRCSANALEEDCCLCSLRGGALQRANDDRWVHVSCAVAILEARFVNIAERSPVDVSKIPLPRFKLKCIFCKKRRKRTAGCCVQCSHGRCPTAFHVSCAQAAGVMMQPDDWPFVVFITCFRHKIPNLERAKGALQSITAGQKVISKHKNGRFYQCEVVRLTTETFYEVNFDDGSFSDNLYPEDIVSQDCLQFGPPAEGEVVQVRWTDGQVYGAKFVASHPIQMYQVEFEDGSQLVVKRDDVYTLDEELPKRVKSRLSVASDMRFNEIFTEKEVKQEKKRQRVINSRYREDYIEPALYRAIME
With `CSc1ccc(CNCCN2CCOCC2)cc1`, the Potency entry was “inactive”.
`CCCCN(Cc1ccccc1)C(=O)C1CCN(Cc2sccc2C)CC1`: the Potency is 5.62 µM (active).
As for `Oc1ccc(C2Nc3cccc4cccc(c34)N2)cc1`, the Potency was 44.7 µM (active).
Consider `Cc1ccc(CN2CCN(c3ncccn3)CC2)c(C)c1`, for which the Potency was 14.1 µM (active).
In the case of `CCOc1cc(CO)ccc1OCC(=O)N1CCCCC1`, the Potency entry was “inactive”.
In the case of `COc1ccc(-n2cnc3cc(C(=O)NC4CCCC4)ccc32)cc1`, the Potency entry was “inactive”.
`COc1ccccc1OCCCn1c(-c2ccc(Cl)cc2)nc2ccccc2c1=O`: the Potency entry was “inactive”.
On to `Cn1nnnc1SCC(=O)N1CCN(Cc2ccccc2)CC1`, for which the Potency entry was “inactive”.
For the compound `O=C(COc1ccccc1)NCc1ccc2c(c1)CCN2C(=O)c1ccc(F)cc1`, the Potency result is “inactive”.
Next, `COc1ccc(-n2cnc3cc(NCc4ccco4)ccc32)cc1`: 50.1 µM (active).
As for `Cn1nc(-c2ccccc2)c2cc([N+](=O)[O-])ccc21`, the entry is “inactive”; as for `Cc1c(Cl)c([N+](=O)[O-])nn1Cc1ccc(C(=O)N/N=C\c2cc(Cl)ccc2O)o1`, “inactive”.
Next, `Cc1ccc2ncc(C(=O)Nc3ccc(OC(F)(F)F)cc3)c(=O)n2c1`: “inactive”.
For `OCCNCCOc1ccc(Cl)c(Cl)c1`, the Potency result was “inactive”.
As for `Cc1cc(C(=O)OCC(=O)Nc2nccs2)c2ccccc2n1`, the Potency is 20 µM (active).
Turning to `O=C(Nc1ccc2c(c1)OCO2)c1cc(-c2cccc(Cl)c2)on1`, the Potency result was “inactive”.
Turning to `CCN(CC)S(=O)(=O)c1ccc2c(c1)N(CC(=O)NCC(C)c1ccccc1)C(=O)CO2` (configuration not stated), the Potency entry was “inactive”.
For the compound `CC(Sc1nnc2c(n1)C1CCC2(C)C1(C)C)C(=O)Nc1ccccc1` (configuration not stated), the Potency result was “inactive”.
For `CC(C)(C)NS(=O)(=O)c1ccc(NC(=O)NC2CCCCC2)cc1`, the Potency entry was “inactive”.
With `COc1cccc(OCCn2c(-c3ccc(Br)cc3)nc3ccccc3c2=O)c1`, the Potency result is “inactive”.
Turning to `COc1ccc(OC)c(-n2nnc3c(sc4nc(C)c(Br)c(C)c43)c2=O)c1`, the Potency entry was “inactive”.
Turning to `COc1ccc(S(=O)(=O)NCC(c2ccc(N(C)C)cc2)N2CCc3ccccc32)cc1OC` (configuration not stated), the Potency is 22.4 µM (active).
For `CC1(C)C2CCC1(C)C(OC(=O)c1ccc(O)cc1)C2` (configuration not stated), the Potency entry is “inactive”.
Take `O=[N+]([O-])c1ccc(N(CCO)Cc2ccccc2)c([N+](=O)[O-])c1`: the Potency result was “inactive”.
As to `CCOC(=O)c1ccc(NC(=O)CCn2cnnn2)cc1`, the Potency result is “inactive”.
Take `O=c1[nH]n(-c2ccc([N+](=O)[O-])cc2)c(=O)c2ccccc12`: the Potency is 39.8 µM (active).
Consider `COc1ccc(Cn2ccc3nc(C)c(C(=O)Nc4ccc(C)c(F)c4)cc3c2=O)cc1`, for which the Potency result was “inactive”.
